Laboratory results taken from ChEMBL document CHEMBL3988442, “University of Dundee, Small-Polar-MMV Screening Library” (2021).
For some of these results: Potency and affinity values are given separately.

Tests used:
Parameters in all cases: scale not given: direction of the effect not stated beside the values
[1] = target: Protein translocase subunit SecA (Escherichia coli (strain K12)) (UniProt P10408); test: Assay to Identify E. coli SecA ATPase Inhibitors; type: functional; settings: 30 µM
[2] = target: T1, Ubiquitin-activating enzyme e1, putative (Leishmania donovani (strain BPK282A1)) (UniProt E9BSI1); test: Leishmania donovani Ubiquitin Activating Enzyme (LdE1); type: functional; settings: 30 µM
T1 sequence (whole entry): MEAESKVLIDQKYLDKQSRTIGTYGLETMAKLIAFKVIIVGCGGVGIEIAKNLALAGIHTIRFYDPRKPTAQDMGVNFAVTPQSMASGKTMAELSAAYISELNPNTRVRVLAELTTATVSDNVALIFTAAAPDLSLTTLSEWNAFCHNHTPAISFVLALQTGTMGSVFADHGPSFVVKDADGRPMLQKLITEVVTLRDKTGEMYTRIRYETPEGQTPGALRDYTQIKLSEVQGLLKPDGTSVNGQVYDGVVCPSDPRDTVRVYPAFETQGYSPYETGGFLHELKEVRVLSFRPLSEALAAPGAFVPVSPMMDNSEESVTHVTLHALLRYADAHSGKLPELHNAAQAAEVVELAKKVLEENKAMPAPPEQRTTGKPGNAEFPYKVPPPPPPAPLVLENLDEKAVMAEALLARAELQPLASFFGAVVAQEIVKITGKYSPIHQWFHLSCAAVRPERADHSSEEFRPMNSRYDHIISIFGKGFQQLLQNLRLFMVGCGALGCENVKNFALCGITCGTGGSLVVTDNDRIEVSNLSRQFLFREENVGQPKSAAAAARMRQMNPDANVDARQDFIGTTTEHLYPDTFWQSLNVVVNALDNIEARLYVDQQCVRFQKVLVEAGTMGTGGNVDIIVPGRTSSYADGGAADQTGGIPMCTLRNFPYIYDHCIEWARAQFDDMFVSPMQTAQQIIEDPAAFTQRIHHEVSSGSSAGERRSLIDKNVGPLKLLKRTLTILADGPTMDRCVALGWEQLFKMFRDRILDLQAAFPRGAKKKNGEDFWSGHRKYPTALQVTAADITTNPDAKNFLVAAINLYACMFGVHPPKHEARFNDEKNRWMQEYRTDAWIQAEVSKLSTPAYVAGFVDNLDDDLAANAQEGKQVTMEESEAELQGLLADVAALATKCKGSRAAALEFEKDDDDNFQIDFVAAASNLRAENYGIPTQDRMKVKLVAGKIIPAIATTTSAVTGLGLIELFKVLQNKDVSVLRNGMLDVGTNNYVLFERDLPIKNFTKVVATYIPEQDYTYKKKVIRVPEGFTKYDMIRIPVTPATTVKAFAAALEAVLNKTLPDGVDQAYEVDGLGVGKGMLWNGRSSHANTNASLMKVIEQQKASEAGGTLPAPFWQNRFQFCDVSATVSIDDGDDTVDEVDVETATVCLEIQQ

[3] = target: AMP-activated protein kinase, AMPK (Homo sapiens) (UniProt P54646+O43741+P54619+Q9UGJ0+Q9Y478+Q13131+Q9UGI9); test: AMP-dependent Kinase enzyme assay. An in vitro enzyme assay that detects ADP turnover that is directly proportional to AMPK activity. This uses naive AMPK that is activated during the assay with MK-8722; type: functional; settings: 30 µM
[4] = target: Sialic acid-binding Ig-like lectin 9 (Homo sapiens) (UniProt Q9Y336); test: Hs-Siglec9 ALPHAscreen SOP 20170721; settings: 10 µM
Trypanosoma cruzi = test: Trypanosoma cruzi phosphomannomutase and mannose-1-phosphate guanylyltransferase assay; type: functional; settings: 10 µM
[5] = target: T2, Arginase-2, mitochondrial (Homo sapiens) (UniProt P78540); test: in vitro enzyme assay to detect the production of urea directly proportional to the activity of Arginase II; type: functional; settings: 33.3 µM; note: in the data most compounds retested in dose-response had high values
T2 sequence (whole entry): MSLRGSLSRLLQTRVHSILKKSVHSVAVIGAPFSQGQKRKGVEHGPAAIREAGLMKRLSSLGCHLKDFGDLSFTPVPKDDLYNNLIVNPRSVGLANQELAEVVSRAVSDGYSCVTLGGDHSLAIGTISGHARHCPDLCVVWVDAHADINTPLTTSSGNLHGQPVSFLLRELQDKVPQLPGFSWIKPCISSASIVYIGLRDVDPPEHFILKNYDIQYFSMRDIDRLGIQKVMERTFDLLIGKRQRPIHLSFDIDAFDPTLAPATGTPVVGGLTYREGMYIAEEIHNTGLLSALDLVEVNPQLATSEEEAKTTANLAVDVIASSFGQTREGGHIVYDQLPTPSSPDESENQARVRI

[6] = target: T3, Proteasome subunit beta (Trypanosoma cruzi) (UniProt O96673); test: Trypanosoma cruzi proteasome chymotrypsin-like activity (TcProtChymo) assay.; note: in the data most compounds retested in dose-response had high values; type: functional; settings: 9.37 µM
T3 sequence (whole entry): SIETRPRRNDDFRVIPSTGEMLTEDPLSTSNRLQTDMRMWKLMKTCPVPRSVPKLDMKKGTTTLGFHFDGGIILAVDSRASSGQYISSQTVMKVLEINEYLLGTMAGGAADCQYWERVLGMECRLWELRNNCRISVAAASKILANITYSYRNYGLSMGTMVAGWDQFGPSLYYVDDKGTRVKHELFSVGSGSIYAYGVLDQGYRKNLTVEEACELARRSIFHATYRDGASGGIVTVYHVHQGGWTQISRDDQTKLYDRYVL

Homo sapiens = species on record: Homo sapiens; test: To identify inhibition of the IFN signalling (Jak-Stat) pathway via expression of an eGFP reporter gene under the control of an IFN-stimulated response element (ISRE) containing MxA promoter.; type: functional; settings: 30 µM
[7] = target: T4, Tyrosyl-tRNA synthetase, putative (Trypanosoma cruzi (strain CL Brener)) (UniProt Q4DSP6); test: Trypanosoma cruzi tyrosyl tRNA synthetase (TcYRS) _High Tyrosine SOP; type: functional; settings: 30 µM; note: in the data most compounds retested in dose-response had high values
T4 sequence (whole entry): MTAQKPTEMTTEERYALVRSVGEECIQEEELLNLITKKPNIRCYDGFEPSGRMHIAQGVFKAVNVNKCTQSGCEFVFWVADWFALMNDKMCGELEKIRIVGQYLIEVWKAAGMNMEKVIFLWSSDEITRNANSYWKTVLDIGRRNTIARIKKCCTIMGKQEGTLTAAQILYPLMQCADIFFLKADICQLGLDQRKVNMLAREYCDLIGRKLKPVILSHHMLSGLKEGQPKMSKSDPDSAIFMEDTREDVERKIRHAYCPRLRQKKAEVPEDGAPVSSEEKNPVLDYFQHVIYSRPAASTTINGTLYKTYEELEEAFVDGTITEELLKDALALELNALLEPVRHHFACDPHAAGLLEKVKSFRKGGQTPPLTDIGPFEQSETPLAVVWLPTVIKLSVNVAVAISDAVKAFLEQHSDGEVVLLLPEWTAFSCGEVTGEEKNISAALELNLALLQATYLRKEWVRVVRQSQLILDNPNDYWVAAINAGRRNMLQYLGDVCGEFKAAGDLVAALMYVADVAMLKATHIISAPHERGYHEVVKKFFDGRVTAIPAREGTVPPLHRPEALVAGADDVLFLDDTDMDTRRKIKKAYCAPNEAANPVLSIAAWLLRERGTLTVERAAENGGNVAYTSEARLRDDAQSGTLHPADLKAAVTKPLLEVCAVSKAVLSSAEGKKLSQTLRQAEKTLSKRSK

[8] = target: T4, Tyrosyl-tRNA synthetase, putative (Trypanosoma cruzi (strain CL Brener)); test: Trypanosoma cruzi tyrosyl tRNA synthetase (TcYRS) SOP; type: functional; settings: 30 µM
[9] = target: Chromo domain-containing protein 1 (Saccharomyces cerevisiae (strain ATCC 204508 / S288c) (Baker's yeast)) (UniProt P32657); test: ScCHD-1 Enzyme Inhibition Assay; type: functional; settings: 30 µM; note: in the data most compounds retested in dose-response had high values
Chain of Chromo domain-containing protein 1 (Saccharomyces cerevisiae (strain ATCC 204508 / S288c) (Baker's yeast)) (P32657 whole entry, the tested form may be a part): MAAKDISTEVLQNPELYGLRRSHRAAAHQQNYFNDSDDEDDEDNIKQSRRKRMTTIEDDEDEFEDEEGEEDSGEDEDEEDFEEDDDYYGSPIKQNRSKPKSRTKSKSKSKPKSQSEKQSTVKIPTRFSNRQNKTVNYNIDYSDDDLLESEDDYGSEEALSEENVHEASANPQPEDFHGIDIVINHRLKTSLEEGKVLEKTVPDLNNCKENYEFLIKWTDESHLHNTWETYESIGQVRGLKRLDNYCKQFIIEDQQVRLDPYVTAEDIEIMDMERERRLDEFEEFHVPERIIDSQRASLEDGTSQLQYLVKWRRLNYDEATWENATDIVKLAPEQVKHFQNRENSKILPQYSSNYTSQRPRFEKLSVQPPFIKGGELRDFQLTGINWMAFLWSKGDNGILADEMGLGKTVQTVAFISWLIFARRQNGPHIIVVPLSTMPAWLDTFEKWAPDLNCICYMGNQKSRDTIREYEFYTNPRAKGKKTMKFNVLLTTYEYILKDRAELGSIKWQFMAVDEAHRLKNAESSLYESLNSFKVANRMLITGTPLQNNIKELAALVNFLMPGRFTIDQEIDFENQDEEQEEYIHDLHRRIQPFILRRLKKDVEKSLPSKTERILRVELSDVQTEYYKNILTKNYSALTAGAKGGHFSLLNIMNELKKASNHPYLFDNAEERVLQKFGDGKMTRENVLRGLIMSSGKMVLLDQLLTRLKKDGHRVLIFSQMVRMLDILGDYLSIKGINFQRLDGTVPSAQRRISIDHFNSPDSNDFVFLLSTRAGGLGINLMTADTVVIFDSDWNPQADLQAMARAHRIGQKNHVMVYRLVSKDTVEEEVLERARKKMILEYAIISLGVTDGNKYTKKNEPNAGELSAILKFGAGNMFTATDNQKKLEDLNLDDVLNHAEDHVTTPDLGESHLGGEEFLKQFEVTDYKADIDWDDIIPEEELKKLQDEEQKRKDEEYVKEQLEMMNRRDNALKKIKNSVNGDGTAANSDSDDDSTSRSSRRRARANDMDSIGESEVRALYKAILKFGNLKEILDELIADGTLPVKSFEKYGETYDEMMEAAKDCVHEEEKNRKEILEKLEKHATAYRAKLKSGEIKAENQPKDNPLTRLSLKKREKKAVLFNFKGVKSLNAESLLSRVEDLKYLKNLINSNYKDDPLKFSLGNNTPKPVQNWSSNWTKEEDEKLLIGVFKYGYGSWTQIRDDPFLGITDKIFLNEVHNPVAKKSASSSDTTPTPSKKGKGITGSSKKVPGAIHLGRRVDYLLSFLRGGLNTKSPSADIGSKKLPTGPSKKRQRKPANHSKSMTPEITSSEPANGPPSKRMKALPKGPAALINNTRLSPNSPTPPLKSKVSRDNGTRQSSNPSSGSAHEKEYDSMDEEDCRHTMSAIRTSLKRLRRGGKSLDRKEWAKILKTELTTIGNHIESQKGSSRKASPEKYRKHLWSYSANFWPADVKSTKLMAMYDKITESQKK

Chain of Sialic acid-binding Ig-like lectin 9 (Homo sapiens) (Q9Y336 whole entry): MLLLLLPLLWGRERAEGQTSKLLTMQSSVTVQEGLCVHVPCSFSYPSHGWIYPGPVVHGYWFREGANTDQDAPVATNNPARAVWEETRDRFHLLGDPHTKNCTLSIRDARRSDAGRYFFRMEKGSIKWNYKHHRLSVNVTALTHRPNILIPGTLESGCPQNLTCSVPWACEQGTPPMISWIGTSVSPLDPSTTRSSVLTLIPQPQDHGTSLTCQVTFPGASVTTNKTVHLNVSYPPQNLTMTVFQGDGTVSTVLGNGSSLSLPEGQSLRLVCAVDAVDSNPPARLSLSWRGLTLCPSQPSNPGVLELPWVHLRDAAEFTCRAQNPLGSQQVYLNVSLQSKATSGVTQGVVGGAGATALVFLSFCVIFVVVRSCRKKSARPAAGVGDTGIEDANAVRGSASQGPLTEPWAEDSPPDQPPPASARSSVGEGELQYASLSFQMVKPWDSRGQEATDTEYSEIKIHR
Chain of Protein translocase subunit SecA (Escherichia coli (strain K12)) (P10408 whole entry): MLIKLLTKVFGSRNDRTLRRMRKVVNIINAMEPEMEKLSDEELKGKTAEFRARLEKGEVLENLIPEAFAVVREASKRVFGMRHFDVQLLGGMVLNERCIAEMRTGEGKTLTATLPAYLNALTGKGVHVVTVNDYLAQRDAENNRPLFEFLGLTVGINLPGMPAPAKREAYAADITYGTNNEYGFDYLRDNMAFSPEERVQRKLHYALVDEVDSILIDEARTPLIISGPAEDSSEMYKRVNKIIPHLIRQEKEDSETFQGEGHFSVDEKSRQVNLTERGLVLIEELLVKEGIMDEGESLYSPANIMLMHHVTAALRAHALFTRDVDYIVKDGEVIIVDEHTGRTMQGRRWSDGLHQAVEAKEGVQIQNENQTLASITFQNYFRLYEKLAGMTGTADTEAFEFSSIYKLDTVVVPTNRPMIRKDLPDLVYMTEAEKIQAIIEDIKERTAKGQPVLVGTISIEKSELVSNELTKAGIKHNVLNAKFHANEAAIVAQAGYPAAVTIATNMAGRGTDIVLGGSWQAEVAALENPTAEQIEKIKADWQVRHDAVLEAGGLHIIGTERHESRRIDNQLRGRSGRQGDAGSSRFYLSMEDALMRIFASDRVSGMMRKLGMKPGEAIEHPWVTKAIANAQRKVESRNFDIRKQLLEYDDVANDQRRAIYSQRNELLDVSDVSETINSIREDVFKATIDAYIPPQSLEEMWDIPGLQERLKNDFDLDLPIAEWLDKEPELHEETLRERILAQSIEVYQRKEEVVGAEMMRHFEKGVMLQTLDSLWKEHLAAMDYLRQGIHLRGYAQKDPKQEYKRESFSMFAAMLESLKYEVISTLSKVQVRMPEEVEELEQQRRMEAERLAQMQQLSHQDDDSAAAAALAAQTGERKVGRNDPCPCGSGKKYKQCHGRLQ

Compound | Percent Effect [1] [%] | Percent Effect [2] [%] | Percent Effect [3] [%] | Percent Effect [4] [%] | Percent Effect (Trypanosoma cruzi) [%] | Percent Effect [5] [%] | Percent Effect [6] [%] | Percent Effect (Homo sapiens) [%] | Percent Effect [7] [%] | Percent Effect [8] [%] | Percent Effect [9] [%]
CC(OCC(F)(F)F)C(=O)N1CCN(S(C)(=O)=O)CC1 (stereo unspecified) | -3.82 | 8.22 | 1.32 | -5.16 | -3.92 | 1.36 | 9.05 | 17.4 | 6.45 | 15 | -6.7
CC(NC(=O)NCc1ccoc1)c1ccc2c(c1)CCC(=O)N2 (stereo unspecified) | -9.31 | -7.79 | -9.15 | 13 | 12.2 | 2.49 | 28.6 | 16.5 | 8.74 | 24.4 | -9.68
O=C(CCc1ccc(Cl)s1)N1CCCC(n2cncn2)C1 (stereo unspecified) | -2.21 | -2.53 | 3.52 | 6.43 | -0.0944 | 5.32 | -3.36 | -2.4 | 0.493 | -1.27 | 0.688
CCC(=O)NCc1cc(Br)c(OC)c(OC)c1 | -7.41 | 5.33 | -0.145 | 4.49 | 4.19 | -9.9 | 5.75 | -1.33 | 1.64 | 11.1 | -3.06
Cc1cnn(CCNCc2ccc(OCC(N)=O)cc2)c1 | -7.27 | 5.33 | -3.69 | 3.41 | 3.8 | 5.21 | 4.36 | -9.67 | 3.83 | 8.64 | -7.44
Cc1ccc2c(n1)N(CCn1cccn1)CCN(C(=O)CC1CC1)C2 | -3.68 | 5.41 | -9.57 | 3.09 | -4.4 | 1.74 | 10.6 | 10.3 | -5.38 | 11.1 | -7.62
CC(=O)Nc1ccc(S(=O)(=O)NC(=O)CCC2CCCO2)cc1 (stereo unspecified) | -9.79 | 10.8 | -16.6 | 34.9 | 8.21 | -16.8 | 6.31 | -1.72 | 1.48 | 13.6 | -16.9
Cc1ccc2cc(CNCCCO)c(=O)[nH]c2c1 | 2.35 | 9.46 | 7.11 | -4.27 | -5.34 | 4.41 | 5.15 | 8.44 | 1.07 | 9.09 | -13.8
O=C(CCO)N1CCOC2(CCCN(C(=O)c3ccco3)C2)C1 (stereo unspecified) | 2.21 | -5.2 | 0.24 | 19.9 | 4.82 | 4.14 | 11.3 | -33.1 | -12.9 | -13.6 | 0.942
CC(C)c1nc(C2CCCN(C(=O)Cc3cccnc3)C2)no1 (stereo unspecified) | -0.76 | 16.2 | -13.3 | -2.67 | -10.3 | -1.6 | 2.16 | 25.4 | 5.42 | 6.17 | -2.89
COc1c(C2CCCN2C(=O)c2ccc(Cl)o2)c(C)nn1C (stereo unspecified) | -5.93 | 13.5 | -4.28 | 21.4 | 2.93 | 4.17 | 10.6 | -2.68 | 5.94 | 18.3 | -0.337
